This note sets out measurements from the OligoGym collection.
Further: reference of the scale not given here.

The target of the assay is CASP8. Briefly: pooled miR-30 sensor sort-seq; sequence = guide strand. The settings on record: shRNA.
As for TTGATTTGGGCACAGACTCTTT, the sensor-assay potency score (higher = more potent) is -0.862.

TATTAATAGATGATCGACCCTC displayed a sensor-assay potency score (higher = more potent) of -0.244.

Regarding TTACTTTCAATAACCACCCTGG, the sensor-assay potency score (higher = more potent) came out at 0.486.

In turn, TTTTGCAAAATTGTGATTGTTG returned a sensor-assay potency score (higher = more potent) of 0.0045.

The sequence TAATGATTTAAAATAATCCAAG displayed a sensor-assay potency score (higher = more potent) of -1.15.

For TAATAGATGATCGACCCTCCGC, the sensor-assay potency score (higher = more potent) is -0.463.

Regarding TACTGTGCAGTCATCGTGGGGC, the sensor-assay potency score (higher = more potent) is 0.503.

Consider TTTCTGCTGAAGTCCATCTTTT, for which the sensor-assay potency score (higher = more potent) is -1.01.

ATAGTCGTTGATTATCTTCAGC came in with a sensor-assay potency score (higher = more potent) of -0.538.

As to TTTACTTTCAATAACCACCCTG, the sensor-assay potency score (higher = more potent) was found to be 0.433.

Consider TTAGTGTGAAAGTAGGCTGAGG, for which the sensor-assay potency score (higher = more potent) was -0.589.

Consider TTTCTTGTCATCCTTGTTGCTT, for which the sensor-assay potency score (higher = more potent) was -0.189.

ATCTGATAGAGCATGACCCTGT had a sensor-assay potency score (higher = more potent) of -0.509.

In turn, TTCATAGTCGTTGATTATCTTC yielded a sensor-assay potency score (higher = more potent) of -0.794.

In turn, TTCTGAAATCTGATAGAGCATG displayed a sensor-assay potency score (higher = more potent) of -1.4.

TAAACTTTGTCCAAAGTCTGTG displayed a sensor-assay potency score (higher = more potent) of -0.0888.
